# KLK7 zymogen act: proKLK7 (human) activation, primary screen | AID 652039 | activation, % at 7 µM | 370,000 compounds, 0.9% hits | purified proKLK7, EDANS-DABCYL substrate fluorescence; 100% is mature enzyme control, 0% vehicle | P49862;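 active means activation above the mean of all tested compounds plus 3 SD, computed per campaign excluding outliers beyond control limits, cut at about 13% in these data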
# NPR2 activator: GC-B (human) receptor activation; P20594; HEK293-GC-B cells, CNP EC30, cGMP TR-FRET; 0% at EC30 CNP, 100% saturating CNP; activation, % at 10 µM; 370,000 compounds, 0.11% hits; AID 1920062;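 active means activation at 10 µM reaching about 35% in either raw or pattern-adjusted values, limit read from the data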
# ADAM17 inh: ADAM17 inhibition, QFRET primary screen; recombinant ADAM17, EDANS/DABCYL FRET peptide cleavage; 370,000 compounds, 0.83% hits; inhibition, % at 6.95 µM; P78536;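 active means inhibition above the mean of compounds lying between control limits plus 3 SD, set per campaign, cut at about 8.5% in these data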;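 further: 0% = DMSO-only wells as the low control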
# GC-A act: GC-A (human) enzyme activation. AID 1671463. P16066. activation, % at 10 µM. HEK293 GC-A cells, cGMP TR-FRET, EC30 ANP; 0% at EC30 ANP, 100% saturating ANP. 370,000 compounds, 0.14% hits; in the data active means activation above about 40%
# ADAM10 inh: inhibitors of human ADAM10. recombinant ADAM10, EDANS/DABCYL FRET peptide cleavage, 3 h. 370,000 compounds, 0.62% hits. O14672. inhibition, % at 7 µM;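 active means inhibition above a per-campaign cutoff equal to the mean of compounds falling between control-based bounds plus 3 SD, cut at about 20% in these data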;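 further: 0% = DMSO wells while the 100% control is not disclosed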
# proKLK7 act conf: proKLK7 activation, confirmation. shares compounds with KLK7 zymogen act. purified proKLK7, EDANS-DABCYL substrate fluorescence; scaled: vehicle 0, mature enzyme 100. activation, % at 7 µM. 3,200 compounds, 68% hits. AID 686949;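 active means activation, as change over the incubation, above the mean of all tested compounds plus 3 SD, cut at about 13% in these data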
# EDANS interfere: optically interferes with EDANS-DABCYL signal, flagging KLK7 hits | 3,200 compounds, 80% hits | shares compounds with KLK7 zymogen act | activation, % at 7 µM | AID 686952 | EDANS-DABCYL substrate fluorescence interference, no enzyme, 4 h; solvent 0%, active enzyme control 100%;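 active means activation above the all-compound mean plus 3 SD, ignoring values outside control-based bounds, cut at about 4.8% in these data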;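 further: value is the 4 h activation minus the activation read at time zero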
# EDANS interf: EDANS fluorescence interference in dose response, no enzyme | EC50, µM | EDANS-DABCYL peptide fluorescence interference | shares compounds with KLK7 zymogen act | 250 compounds, 20% hits;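 active means compounds that raise the fluorescence signal in this interference counterscreen, with EC50 at or below 10 µM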;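 further: intact quenched peptide substrate alone read at 355 nm excitation and 520 nm emission; signal is fluorescence gain from T0 to T4 after four hours at room temperature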
# * marks the source's active call; other numbers are inactive results; i = inactive; / = no result shown. Compounds with a hit are over-represented: about 2.2% of the library has one in this group of screens.
SMILES,KLK7 zymogen act,NPR2 activator,ADAM17 inh,GC-A act,ADAM10 inh,proKLK7 act conf,EDANS interfere,others
Cc1ccnc(Nc2nc(-c3ccccc3)cs2)c1,0,-1,6,6,12,/,/,
Cc1noc(C)c1COc1ccc(C(=O)OCC(=O)Nc2ccc(C(=O)N(C)C)cc2)cc1,0,5,-4,1,-2,/,/,
C=CCOC(=O)N1CCC(NS(=O)(=O)c2ccc3c(c2)CCN3C(C)=O)CC1,-1,-7,0,-6,-8,/,/,
CC(C(=O)O)N1c2cccc3cccc(c23)S1(=O)=O (configuration not stated),22*,4,-123,0,-296,27*,28*,
O=C1Nc2ccccc2O/C1=C\c1c(F)cccc1Cl,17*,3,-317,8,i,-69,-54,
Cc1csc2nc3cc(C(N)=O)ccc3c(=O)n12,22*,1,-244,3,i,63*,77*,
COc1ccc(CN2C(=O)Cc3c2nc(N)c2c(N)nc(N4CCOCC4)c(C#N)c32)cc1,55*,0,-108,-2,-337,-48,-49,
COc1cc2c(cc1OC)CN(C(=O)NS(=O)(=O)c1ccc(C)cc1)CC2,20*,-1,-17,3,-61,4,1,
O=C(Nc1ccc2c(c1)Cc1ccccc1-2)NC1CCCCN(Cc2cccc(Cl)c2)C1=O (configuration not stated),0,-9,-3,1,-2,/,/,
Cn1c(=O)c2cc(NC(=S)NC3CCCCC3)ccc2n1-c1ccccc1,-14,8,-130,6,-473,/,/,
O=C(Nc1ccc2c(c1)OCO2)C(c1ccc(Cl)cc1)N1CCC2(CC1)OCCO2 (configuration not stated),18*,-3,1,-3,3,0,-1,
CC1(C)CC(=O)c2cc(OCC(=O)NCCN3CCOCC3)ccc2O1,16*,-1,-212,7,i,25*,26*,
Oc1[nH]c2ccccc2c1N=Nc1ccc(F)cc1,97*,-1,4,2,9,36*,56*,
Cc1oc2c(c(C)cc3oc(=O)c(CC(=O)N[C@H](C(=O)O)C(C)C)c(C)c32)c1C,15*,5,-92,4,-238,6,13*,
CC(C)C[C@@H]1COc2cc(Br)ccc2S(=O)(=O)N1Cc1cn(CCC2OCCCO2)nn1,0,4,-9,1,-15,/,/,
COc1cccc(-c2nc3ccccc3s2)c1O,25*,-1,-5,7,-11,-3,-4,
CC(=O)NC(Cc1ccc2c(c1)OCO2)C(=O)N1CCCC1 (configuration not stated),-1,4,-5,0,-16,/,/,
N=c1c(C(=O)NCc2ccc(F)cc2)cc2c(=O)n3ccccc3nc2n1CC1CCCO1 (configuration not stated),21*,-7,i,11,i,-59,-54,
O=C(O)c1cc2cccc(S(=O)(=O)N3CCOCC3)c2cc1O,14*,0,-35,7,-90,70*,72*,
CN(C(=O)C1CCN(c2cncnc2)CC1)C1CCCCC1,1,2,-4,-1,-7,/,/,
O=C(C[C@H]1C[C@H](C(=O)N2CCOCC2)[C@@]2(CCC3CCCC3)c3[nH]c4cc(-c5ccco5)ccc4c3CCN2C1=O)NCCCn1ccnc1,-6,-2,-116,2,-326,/,/,
COC(=O)C1CN(Cc2ccc(F)cc2)CCS(=O)(=O)N1Cc1cn(Cc2ccc(Cl)cc2)nn1 (configuration not stated),0,-10,2,-4,12,/,/,
COc1ccc2oc3cc(NCCN(C)C)ccc3c(=O)c2c1,66*,4,i,14,i,80*,79*,
Cc1nc2nc(-c3ccccc3)cn2nc1C,64*,2,i,6,i,70*,72*,

# Assay outcomes from PubChem.
